Laboratory results taken from the supplement of paper PMC9694430.

Test system: T1, LOC_OS04G38480-cb003
T1 sequence (whole entry): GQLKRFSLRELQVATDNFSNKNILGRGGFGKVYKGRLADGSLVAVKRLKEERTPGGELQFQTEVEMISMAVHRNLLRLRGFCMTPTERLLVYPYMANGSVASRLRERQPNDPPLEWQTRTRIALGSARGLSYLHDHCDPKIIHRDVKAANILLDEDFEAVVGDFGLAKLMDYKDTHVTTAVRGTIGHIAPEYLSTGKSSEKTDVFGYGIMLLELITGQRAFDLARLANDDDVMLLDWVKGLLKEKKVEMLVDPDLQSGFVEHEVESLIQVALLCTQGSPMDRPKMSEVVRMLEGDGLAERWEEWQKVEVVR
Assay: thermal shift delta Tm vs DMSO control; higher = stronger stabilization (binding)
Settings: 12.5 µM; protein concentration 2 µM
Outline: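 Rice kinase domain constructs, made in E. coli and purified, were placed in 96-well plates at 2 μM in 19.5 μl of 100 mM potassium phosphate pH 7.5, 150 mM NaCl, 10% glycerol and 5 × SYPRO Orange, with compound in DMSO. A temperature ramp from 25°C to 95°C at 0.05°C/s was used for differential scanning fluorimetry. The melting temperature shift is a triplicate mean compared with DMSO-only protein, derived from Boltzmann fits.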
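Further: purified Escherichia coli-expressed rice kinase domain construct.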

| Structure (SMILES) | thermal shift delta Tm [°C] |
| --- | --- |
| CC(C)(C)c1cc(C=C(C#N)C#N)cc(Br)c1O | -0.82 |
| COc1ccc(C[C@H]2NC[C@H](O)[C@H]2OC(C)=O)cc1 [Anisomycin] | 0.22 |
| Cc1ccccc1-n1c(Cn2ncc3c(N)ncnc32)nc2cccc(C)c2c1=O | -0.52 |
| COc1ccc2c(c1)/C(=C/c1cnc[nH]1)C(=O)N2 | 2.32 |
| O=c1[nH]c2ccc(Cl)cc2c(N[C@@H]2CN3CCC2CC3)c1-c1nc2ccccc2[nH]1 | 2.51 |
| COc1ccc(N(C(=O)Oc2c(C)cccc2C)c2ccnc(Nc3ccc(N4CCN(C)CC4)cc3)n2)c(OC)c1 | 1.41 |
| Cn1cc(C2=C(c3cn(C4CCN(Cc5ccccn5)CC4)c4ccccc34)C(=O)NC2=O)c2ccccc21 | 2.44 |
| COc1cc([C@@H]2c3cc4c(cc3[C@H](O)[C@H]3COC(=O)[C@@H]23)OCO4)cc(OC)c1OC [Picropodophyllin (PPP)] | 0.78 |
| C/C(O)=C(\C#N)C(=O)Nc1cc(Br)ccc1Br | 1.9 |
| CCN1CCN(C(=O)Cc2ccc(Nc3ncc(F)c(Nc4ccc(C(=O)Nc5ccccc5Cl)cc4)n3)cc2)CC1 [Aurora A Inhibitor I] | 3.38 |
| CC(C)(C)c1cc(C=C(C#N)C#N)cc(C(C)(C)C)c1O [Tyrphostin 9] | 1.65 |
